Measurements as given in ChEMBL document CHEMBL3988442, “University of Dundee, Small-Polar-MMV Screening Library” (2021).

Assays:
[1] = target: T1, Aspartate--tRNA(Asp/Asn) ligase (Mycobacterium tuberculosis (strain ATCC 25618 / H37Rv)) (UniProt P9WFW3); experiment: Assay for Asp RNA synthetase-1 from Mycobacterium tuberculosis; format: functional; parameters: scale not given: direction of the effect not stated beside the values; settings: 30 µM; note: in the data most compounds retested in dose-response had high values
T1 sequence (whole entry): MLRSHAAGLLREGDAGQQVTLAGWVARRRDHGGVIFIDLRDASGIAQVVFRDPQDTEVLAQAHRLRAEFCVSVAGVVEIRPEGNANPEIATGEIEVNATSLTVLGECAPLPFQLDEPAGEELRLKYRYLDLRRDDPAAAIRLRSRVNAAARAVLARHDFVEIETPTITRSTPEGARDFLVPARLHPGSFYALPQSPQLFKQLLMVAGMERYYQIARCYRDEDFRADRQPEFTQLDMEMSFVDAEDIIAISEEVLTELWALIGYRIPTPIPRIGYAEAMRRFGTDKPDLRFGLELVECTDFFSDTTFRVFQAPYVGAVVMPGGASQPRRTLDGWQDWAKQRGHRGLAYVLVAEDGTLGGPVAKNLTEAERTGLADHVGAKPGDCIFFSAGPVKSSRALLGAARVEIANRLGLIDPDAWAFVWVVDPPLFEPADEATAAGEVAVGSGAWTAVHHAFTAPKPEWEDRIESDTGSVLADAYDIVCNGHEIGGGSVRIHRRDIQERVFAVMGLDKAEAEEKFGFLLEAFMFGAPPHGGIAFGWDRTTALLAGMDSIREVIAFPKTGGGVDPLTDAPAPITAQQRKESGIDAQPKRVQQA

[2] = target: Shiga toxin 2 (Escherichia coli O157:H7) (UniProt P09385+P09386); experiment: E. coli 0.157:H7 Shiga Toxin SOP - stx2 screening assay; format: functional; parameters: scale not given: direction of the effect not stated beside the values; settings: 30 µM

## COCc1cn([C@@H]2c3ccccc3C3(CCNCC3)[C@H]2O)nn1
[1]
  Percent Effect: 3.45%
[2]
  Percent Effect: 8.95%

## CCC(CC)NC(=O)Cn1nc(C)nc1-c1ccccc1
[1]
  Percent Effect: -2.19%
[2]
  Percent Effect: 23%

## COCCNc1nc2c(c(NCc3ccncc3)n1)CCNCC2
[1]
  Percent Effect: 2.58%
[2]
  Percent Effect: -12.3%

## CCc1ccc(O)c(C(=O)NC2CCN(C(=O)OC)CC2)c1
[1]
  Percent Effect: -2.88%
[2]
  Percent Effect: -48.7%

## Cc1nn(C)c2sc(C(=O)N3CCCC(n4ccnc4C)C3)cc12 (centres undefined)
[1]
  Percent Effect: -1.41%
[2]
  Percent Effect: -28.1%

## COc1cccc(CNC(CN2CCN(C)CC2)c2ccccc2)c1 (centres undefined)
[1]
  Percent Effect: 3.94%
[2]
  Percent Effect: -26%

## O=C1COC2(CCN(CC3CC3)CC2)CN1c1ccccc1
[1]
  Percent Effect: -0.547%
[2]
  Percent Effect: 5.01%

## CCCNC(=O)c1c(-n2cnnn2)sc2c1CCC2
[1]
  Percent Effect: 1.26%
[2]
  Percent Effect: -42%

## Cc1nc(-c2cccc(C(=O)O)c2)cc(C2CCN(C(C)C)C2)n1 (centres undefined)
[1]
  Percent Effect: -4.63%
[2]
  Percent Effect: 4.12%

## CCCN(CC1COc2ccccc2O1)C(=O)CCn1cncn1 (centres undefined)
[1]
  Percent Effect: -2.54%
[2]
  Percent Effect: 34.4%

## CCc1nccn1C1CCCN(C(=O)Cc2ccc(OC)c(F)c2)C1 (centres undefined)
[1]
  Percent Effect: -7.86%
[2]
  Percent Effect: 4.47%

## Cc1cc(C)cc(C2(C(=O)NC(C)Cn3ccnc3)CC2)c1 (centres undefined)
[1]
  Percent Effect: -2.37%
[2]
  Percent Effect: -14.1%

## CCc1nccn1C1CCCN(C(=O)c2csc(COC)n2)C1 (centres undefined)
[1]
  Percent Effect: 4.12%
[2]
  Percent Effect: -14.9%

## CCOc1ccc(N(CC(=O)c2ccccc2)C2=NCCCCC2)cc1
[1]
  Percent Effect: 1.35%
[2]
  Percent Effect: -5.46%

## CC(=O)NCc1ccc(C(=O)N2CCCCC2Cn2cccn2)o1 (centres undefined)
[1]
  Percent Effect: 0.175%
[2]
  Percent Effect: -2.7%

## COc1c(C)cnc(CN2CCCCC2Cn2nc(C)nc2C)c1C (centres undefined)
[1]
  Percent Effect: -2.54%
[2]
  Percent Effect: -21.3%

## COc1ccc(CN2CCC3(CC2)CCN(CC(C)C)C3=O)cc1
[1]
  Percent Effect: -3.87%
[2]
  Percent Effect: 3.87%

## Cn1cc(CN2CCC(F)(F)C3(CCN(c4cnccn4)C3)C2)cn1 (centres undefined)
[1]
  Percent Effect: -3.65%
[2]
  Percent Effect: -4.7%

## CN(C)C(=O)N1CCN(Cc2noc(Cc3ccccc3)n2)CC1
[1]
  Percent Effect: 0.542%
[2]
  Percent Effect: 8.78%

## Cc1ccc(Cl)cc1N1CCC(CNC(=O)CC(F)(F)F)C1 (centres undefined)
[1]
  Percent Effect: -1.19%
[2]
  Percent Effect: -45.5%

## O=C(N1CCCCC1)N1CCN(CC(O)c2ccc(F)cc2)CC1 (centres undefined)
[1]
  Percent Effect: -2.17%
[2]
  Percent Effect: 31.9%

## CCc1csc(C2CCCN(C(=O)c3ccnc(N(C)C)c3)C2)n1 (centres undefined)
[1]
  Percent Effect: 1.86%
[2]
  Percent Effect: -14.7%

## Cc1cnn(CCNCc2ccccc2C#N)c1
[1]
  Percent Effect: -1.14%
[2]
  Percent Effect: 12.5%

## CCOc1ccc2[nH]c(=O)c(CN3CCC(O)CC3)cc2c1
[1]
  Percent Effect: -6.3%
[2]
  Percent Effect: -8.86%

## CC(NC(=O)NCCCc1n[nH]c(N)c1C#N)c1ccccc1 (centres undefined)
[1]
  Percent Effect: 1.03%
[2]
  Percent Effect: -17.6%

## Cc1ccc(NC(=O)N2C[C@H]3CC[C@@H]2CN(Cc2cscn2)C3)cc1
[1]
  Percent Effect: -2.57%
[2]
  Percent Effect: 8.71%

## CSCc1cccc(S(=O)(=O)NCCCN2CCOCC2)c1
[1]
  Percent Effect: 13.9%
[2]
  Percent Effect: -32.1%

## Cc1noc(C)c1CNCC1CCCN1c1cccnn1 (centres undefined)
[1]
  Percent Effect: 1.53%
[2]
  Percent Effect: 5.13%

## O=C(Nc1cc(C(F)(F)F)c[nH]c1=O)N1CCCSCC1
[1]
  Percent Effect: 5.77%
[2]
  Percent Effect: 8.92%

## CN(CC(=O)Nc1ccc(Br)cn1)C(=O)Cc1ccc(O)cc1
[1]
  Percent Effect: -5.92%
[2]
  Percent Effect: 17.8%

## COc1c(CNCc2cnn(C)c2)c(C(C)C)nn1C
[1]
  Percent Effect: -1.63%
[2]
  Percent Effect: 6.94%

## O=C(C1CCOCC1)N1C[C@@H]2[C@@H](C1)OCC(=O)N2CC1CC1
[1]
  Percent Effect: 3.77%
[2]
  Percent Effect: -0.921%

## Cc1cnn(CCC(=O)N2CCN(c3nc(C)cs3)CC2)c1
[1]
  Percent Effect: -4.11%
[2]
  Percent Effect: -15.5%

## COc1ccc(CN2CCCC(Cn3nc(C)nc3C)C2)cc1F (centres undefined)
[1]
  Percent Effect: 0.335%
[2]
  Percent Effect: -1.86%

## O=C(NCCC(=O)N1CCCc2ccccc21)c1c(O)cc(F)cc1F
[1]
  Percent Effect: -3.63%
[2]
  Percent Effect: -9.36%

## Cc1nc(C2CCCN(C(=O)c3ccc(N4CCCC4)nc3)C2)no1 (centres undefined)
[1]
  Percent Effect: -2.58%
[2]
  Percent Effect: -1.41%

## Cc1cc(C)n(C2CN(Cc3noc(-c4ccccc4)n3)C2)n1
[1]
  Percent Effect: 4.04%
[2]
  Percent Effect: -51.5%

## CN(Cc1ccncc1)C(=O)Nc1cnn(CC2CCCO2)c1 (centres undefined)
[1]
  Percent Effect: 2.49%
[2]
  Percent Effect: -5.44%

## CNC(=O)CS(=O)(=O)Cc1coc(-c2ccc(F)cc2)n1
[1]
  Percent Effect: -1.26%
[2]
  Percent Effect: -3.77%

## CC[C@@H]1N(Cc2ccsc2)CCC[C@]12CCC(=O)N2C
[1]
  Percent Effect: -1.82%
[2]
  Percent Effect: 5.09%

## CNC(=O)C1CCC(NC(=O)N(C)Cc2c(C)noc2C)CC1 (centres undefined)
[1]
  Percent Effect: -3.01%
[2]
  Percent Effect: 14.3%

## COc1ccc(-c2nnc(SC(C)C(=O)NC3CC3)[nH]2)c(OC)c1 (centres undefined)
[1]
  Percent Effect: 2.19%
[2]
  Percent Effect: 7.63%

## CC(C)n1c(=O)nc2n1C(=O)N(c1ccccc1)C2
[1]
  Percent Effect: 2.04%
[2]
  Percent Effect: 0.0543%

## OC(CNCCn1cccn1)c1ccc(F)c(F)c1 (centres undefined)
[1]
  Percent Effect: -2.25%
[2]
  Percent Effect: -25.7%

## O=C(O)C1(Cc2cccc(-c3ccc(F)c(F)c3)c2)CCOCC1
[1]
  Percent Effect: 4.93%
[2]
  Percent Effect: 7.92%

## Cc1nnc(SCC(=O)N2CCC3(CC2)c2ccccc2CC3O)o1 (centres undefined)
[1]
  Percent Effect: 4.4%
[2]
  Percent Effect: -18.7%

## Cc1cc(CNC(=O)C2CCCCN2C(=O)OC(C)(C)C)no1 (centres undefined)
[1]
  Percent Effect: 0.607%
[2]
  Percent Effect: 10.5%
